Assay results published in PubChem BioAssay (EPA / NIEHS).
Calls of active or inactive are those of the source. How the source made its calls: active means hit-call score of the fitted dose curve at least 0.9, where 1 is the maximum; inactive means score below 0.9.

Experiment: ATG_EGR_CIS: Attagene CIS-FACTORIAL HepG2 Assay for human Early Growth Response 1 (EGR1) (AID 2282938)
Settings: HepG2 Attagene CIS-FACTORIAL EGR reporter mRNA; actives raise or lower the signal
Method: ATG_CIS is a cell-based, multiplexed-readout assay that uses HepG2, a human liver cell line, with measurements taken at 24 hours after chemical dosing in a 24-well plate.ATG_EGR_CIS is one of 52 assay component(s) measured or calculated from the ATG_CIS assay. It is designed to make measurements of mRNA induction, a form of inducible reporter, as detected with fluorescence intensity signals by Reverse transcription polymerase chain reaction (RT-PCR) and Capillary electrophoresis technology.Data from the assay component ATG_EGR_CIS was analyzed into 1 assay endpoint. This assay endpoint, ATG_EGR_CIS, was analyzed with bidirectional fitting relative to DMSO as the negative control and baseline of activity. Using a type of inducible reporter, measures of mRNA for gain or loss-of-signal activity can be used to understand the reporter gene at the transcription factor-level as they relate to the gene EGR1. Furthermore, this assay endpoint can be referred to as a primary readout, because this assay has produced multiple assay endpoints where this one serves a reporter gene function. To generalize the intended target to other relatable targets, this assay endpoint is annotated to the dna binding intended target family, where the subfamily is zinc finger.
Human liver HepG2 cells are transiently transfected with multiple reporter transcription units (MRTUs) in 6-well plates using FuGene 6 reagent (Roche; 3 ml FuGene/1 mg DNA). The MRTU constructs are regulated by a cis-regulating element (promoter). […] A major difference between the CIS and TRANS system is that in CIS activities of endogenous TFs are measured, whereas the TRANS assay evaluates changes in activities of exogenous, chimeric NR-Gal4 proteins. […] At the end of 24 hour incubation, total RNA was isolated using TriZol reagent (Invitrogen). The isolated RNA is then reverse-transcribed using oligo(dT) primer and Mo-MLV reverse transcriptase (Invitrogen) with DNAse I (Ambion) treatment for 30 min. The one-tenth of the produced cDNA was amplified by PCR using Taq DNA polymerase (Invitrogen) and two reporter sequence-specific primers. The PCR products were fluorescently labeled by primer extension with 6-arboxyfluorescein (6-FAM) 5'-labeled reporter sequence-specific primer (2 min at 95 C, 20 s at 68 C and 10 min at 72 C) and these products were digested with 5U of HpaI (New England Biolabs) for 2h at 37 C. The fragments were purified using Qiaquick PCR columns (Qiagen), analyzed on an ABI 3130xL genetic analyzer (Applied Biosystems) with peak positions identified by using a set of X-rhodamine (ROX)-labeled MapMarker1000 molecular weight standards (BioVentures). The raw capillary electrophoresis data was processed using Attagraph software (Attagene).

| Compound | outcome | AC50 |
| --- | --- | --- |
| CCc1ccc(C)nc1 | inactive |  |
| O=C=Nc1cccc2c(N=C=O)cccc12 | inactive |  |
| N#CCCOCCC#N | inactive |  |
| CCCCOC(=O)[C@H](C)O | inactive |  |
| CCOCN(C(=O)CS(=O)(=O)O)c1c(C)cccc1CC | inactive |  |
| O=C(F)C1(F)C(F)(F)C(F)(F)C(F)(F)C(F)(F)C1(F)F | inactive |  |
| FC(F)(F)C(F)(F)C(F)(F)C(F)(F)C(F)(F)C(F)(F)CC[Si](Cl)(Cl)Cl | inactive |  |
| COC(F)(C(F)F)C(F)(F)F (stereo not given) | inactive |  |
| C=CC(=O)OCC(F)(F)C(F)(F)C(F)(F)COC(=O)C=C |  | 42.4 µM (active) |
| O=S(=O)(O)c1ccc(Cl)cc1 | inactive |  |
| O=C(O)C(F)(F)C(F)(F)C(F)(F)OC(F)(F)F | inactive |  |
| C=C(C)C(=O)OCC(F)(F)C(F)(F)C(F)(F)C(F)F | inactive |  |
| CC(C)(C)C(=O)C1C(=O)c2ccccc2C1=O | inactive |  |
| CC(C)CC=C(C=O)c1ccccc1 | inactive |  |
| O=c1cccc[nH]1 | inactive |  |
| O=S(=O)(OCC(F)(F)F)C(F)(F)C(F)(F)C(F)(F)C(F)(F)F | inactive |  |
| Oc1ccc2c(c1)CCC2 | inactive |  |
| OCCCCC(F)(F)C(F)(F)C(F)(F)C(F)(F)F | inactive |  |
| CCCCCCCC/C=C\CCCCCCCC(=O)OCC(O)CO (stereo not given) | inactive |  |
| CN(C(=O)C(F)(F)C(F)(F)C(F)(F)F)[Si](C)(C)C | inactive |  |

| Compound | outcome | AC50 |
| --- | --- | --- |
| OCC(O)CC(F)(F)C(F)(F)C(F)(F)C(F)(F)C(F)(F)C(F)(F)C(F)(F)C(F)(F)F (stereo not given) | inactive |  |
| O=c1[nH]cccc1O | inactive |  |
| CC1=CCC2C(=O)OC(=O)C2C1 (stereo not given) | inactive |  |
| O=C(c1ccccc1)c1ccc(O)cc1O | inactive |  |
| O=C=NCc1cccc(CN=C=O)c1 | inactive |  |
| CSc1ccc(Cl)cc1 | inactive |  |
| O=C(O)CCC(F)(F)C(F)(F)C(F)(F)C(F)(F)C(F)(F)C(F)(F)C(F)(F)F | inactive |  |
| CC(C)(C)c1cc(Cc2cc(C(C)(C)C)c(O)c(C(C)(C)C)c2)cc(C(C)(C)C)c1O | inactive |  |
| CCN(CC)c1ccc(N=Nc2ccccc2)cc1 |  | 12.3 µM (active) |
| CN(C)C(C)(C)CO | inactive |  |
| OCCCC(F)(F)C(F)(F)C(F)(F)C(F)(F)C(F)(F)C(F)(F)C(F)(F)C(F)(F)F | inactive |  |
| O=S(=O)(O)CCC(F)(F)C(F)(F)C(F)(F)C(F)(F)C(F)(F)C(F)(F)C(F)(F)C(F)(F)F | inactive |  |
| O=C(Cl)C(F)(F)C(F)(F)C(F)(F)C(F)(F)C(F)(F)C(F)(F)F | inactive |  |
| CC(C)(C)c1cc(CCC(=O)NCCCCCCNC(=O)CCc2cc(C(C)(C)C)c(O)c(C(C)(C)C)c2)cc(C(C)(C)C)c1O | inactive |  |
| COCCOCCC[Si](C)(O[Si](C)(C)C)O[Si](C)(C)C | inactive |  |
| O=C(O)C(F)(F)OC(F)(F)C(F)(F)OC(F)(F)C(F)(F)OC(F)(F)F | inactive |  |
| CCOC(=O)CC(=O)C(F)(F)C(F)(F)F | inactive |  |
| CC1=CCC(=O)O1 | inactive |  |
| C[Si](C)O[Si](C)C | inactive |  |
| CCOC(C=C(C)CCC=C(C)C)OCC | inactive |  |
